Measurements published in ChEMBL document CHEMBL3988442, “University of Dundee, Small-Polar-MMV Screening Library” (2021).
The whole screen tested about 69,000 compounds, of which about 950 (1.4%) showed an effect of 50% or more. The full list was thinned out, with strong results kept by preference.

What follows are molecules tested on Mycobacterium tuberculosis (assay: Cornell M. t heat shock assay; also: in the data most compounds retested in dose-response had high values).
Type: functional, organism-based
Design: dose or concentration left out as unconfirmed
`Clc1cccc(N2CCC(NCc3cc[nH]n3)C2)c1` (stereo unspecified) was tested, and the “Percent Effect” value was -2.653%.
In the case of `CN1CCCC1c1cncc(C(=O)NCCN2CCCCC2)n1` (stereo unspecified), the “Percent Effect” value is reported as -9.497%.
`O=C(C1CCCCO1)N1CCc2ncnc(NCc3ccon3)c2CC1` (stereo unspecified) was tested, and the “Percent Effect” value was 17.45%.
With `Cc1ccc(Cl)cc1N1CCC(CNC(=O)CCn2ccnn2)C1` (stereo unspecified) the “Percent Effect” value was 62.44%.
`Cl.O=C(CCC1CCCC1)N1CCCC(c2ncc3c(n2)CCNC3)C1` (stereo unspecified) was tested, and the “Percent Effect” value was -5.492%.
In the case of `CN(C)C(=O)[C@H]1CO[C@H]2CCN(c3ncc(F)cn3)C[C@H]2C1.O=C(O)C(F)(F)F`, the “Percent Effect” value is reported as 5.292%.
With `COc1ccccc1C(NCc1ccc(SC)cc1)c1nccn1C` (stereo unspecified) the “Percent Effect” value was 111.2%.
`CNC[C@H]1CC[C@H](c2cc(CN(C)S(=O)(=O)N(C)C)n(C)n2)CC1.Cl` was tested, and the “Percent Effect” value was -16.56%.
In the case of `COCCNc1nc2c(c(NCc3ccncc3)n1)CCNCC2`, the “Percent Effect” value is reported as -8.417%.
`Cc1cc(C)n(C2=NC(NCCC(C)C)c3c(sc4c3CCCC4)N2)n1` (stereo unspecified) was tested, and the “Percent Effect” value was 11.87%.
`CSc1ccc(C(=O)N2CC(=O)N(CC(C)(C)C)CC(O)C2)cc1` (stereo unspecified) was tested, and the “Percent Effect” value was 67.49%.
`Cl.FC(F)(F)c1nc(C2CCNCC2)no1` was tested, and the “Percent Effect” value was -8.269%.
For `COCCN1Cc2nccn2CC(COCc2csc(C)n2)C1.O=C(O)C(F)(F)F.O=C(O)C(F)(F)F` (stereo unspecified), the “Percent Effect” value was 2.482%.
`Cc1cccc2nc(CN3CCCC3Cn3cccn3)cn12` (stereo unspecified) was tested, and the “Percent Effect” value was 71.56%.
With `COCCN1CCC2(CC1)CN(C(=O)c1ccccc1)CCO2.O=C(O)C(F)(F)F` the “Percent Effect” value was -8.433%.
`Cc1ccc(CCNc2nc(-c3ccncc3)nc3c2CCNCC3)o1` was tested, and the “Percent Effect” value was 6.799%.
With `CCN(C)S(=O)(=O)N1CCCC(c2nc(-c3ccccc3)c[nH]2)C1` (stereo unspecified) the “Percent Effect” value was 14.48%.
With `CN(C)C(=O)N1C[C@@H]2CC[C@H](C1)N(S(=O)(=O)c1cccnc1)C2` the “Percent Effect” value was -21.11%.
For `Cc1cnn(CCNCc2csc(C)n2)c1`, the “Percent Effect” value was 4.294%.
For `Cc1cc(NCCNc2ncccc2C)n2nc(C)cc2n1`, the “Percent Effect” value was 16.17%.
`CSc1ccc(C(=O)N2CC(=O)N(Cc3ccccc3)CC(O)C2)cc1` (stereo unspecified) was tested, and the “Percent Effect” value was 28.35%.
`CNC(C)Cc1ccccc1Sc1ccc(O)cc1.Cl` (stereo unspecified) was tested, and the “Percent Effect” value was 5.856%.
In the case of `O=C(NCCNc1ncccn1)C1CCN(C(=O)NC2CC2)CC1`, the “Percent Effect” value is reported as 12.93%.
`CN(C)[C@@H]1CN(Cc2ccccc2O)C[C@H]1c1cn(C)c2ccccc12.Cl` was tested, and the “Percent Effect” value was 12.04%.
With `CS(=O)(=O)N[C@H]1CCO[C@]2(CCN(C(=O)c3ccccn3)C2)C1.O=C(O)C(F)(F)F` the “Percent Effect” value was 72.36%.
With `Cc1ccc(CN2CC[C@@H]3O[C@@H](C(=O)N4CCN(C)CC4)C[C@@H]32)cc1.O=C(O)C(F)(F)F.O=C(O)C(F)(F)F` the “Percent Effect” value was 25.47%.
`Cc1cc(CN2CCC(CNC(=O)c3cnc(C)nc3C)C2)[nH]n1` (stereo unspecified) was tested, and the “Percent Effect” value was -10.7%.
For `CCc1nc(C2CCCN2Cc2nccn2Cc2ccccc2)no1` (stereo unspecified), the “Percent Effect” value was 20.06%.
`CCn1ccc(-c2cc(NCCCOc3ccccc3C)nc(C)n2)n1` was tested, and the “Percent Effect” value was 105.6%.
With `COC(=O)C1CCN(C(=O)c2nnc3ccc(Cl)cc3n2)CC1` the “Percent Effect” value was 26.61%.
For `COCC(O)CN1CC(C)(C)CN(C(=O)CCc2ccccc2)CC1=O` (stereo unspecified), the “Percent Effect” value was 27.88%.
For `COc1coc(C(=O)Nc2nc(-c3ccccn3)cs2)cc1=O`, the “Percent Effect” value was 1.222%.
In the case of `CS(=O)(=O)CC(=O)N1C[C@@H]2CN(Cc3ccoc3)CCO[C@@H]2C1`, the “Percent Effect” value is reported as -0.05269%.
With `CCOC(C)C(=O)NCCNS(C)(=O)=O` (stereo unspecified) the “Percent Effect” value was 69.12%.
For `CCc1nnc2n1CCN(Cc1csc(-c3cnn(C)c3)n1)C2`, the “Percent Effect” value was 103.2%.
`Cc1cc(-n2cncn2)n2ncnc2n1` was tested, and the “Percent Effect” value was 61.29%.
In the case of `CCCS(=O)(=O)N1C[C@@H](Oc2ncccc2F)[C@H]2OCCC[C@H]21.O=C(O)C(F)(F)F`, the “Percent Effect” value is reported as -14.35%.
`Cn1cccc1C(=O)NC[C@]12COC[C@H]1CN(Cc1nccs1)C2.O=C(O)C(F)(F)F` was tested, and the “Percent Effect” value was -42.54%.
In the case of `COCCN(C)Cc1cc(Cl)ccc1OCC(O)CN1CCCCCC1` (stereo unspecified), the “Percent Effect” value is reported as 4.611%.
In the case of `CC(=O)N1C(CN2CCCC2)C[C@@H]2CN(C(=O)c3ccoc3)CC[C@@H]21.O=C(O)C(F)(F)F` (stereo partly specified), the “Percent Effect” value is reported as -8.828%.
With `Cc1nc(C2CCNCC2)cc(N(C)Cc2cc3cc(F)ccc3[nH]2)n1` the “Percent Effect” value was 81.43%.
In the case of `CCN1CC[C@@H]2OC[C@H](C(=O)NCc3cccs3)C[C@@H]2C1`, the “Percent Effect” value is reported as 64.41%.
For `CCCNc1cc(-c2c[nH]nc2C2CCN(C(=O)C3CCC3)C2)ccn1` (stereo unspecified), the “Percent Effect” value was -8.816%.
For `O=C(CN1CCCS1(=O)=O)Nc1ccc(OC(F)F)cc1`, the “Percent Effect” value was -14.39%.
`COc1cc(N2C[C@H](C(=O)NCC3CC3)[C@@H]3CCO[C@@H]3C2)ncn1.O=C(O)C(F)(F)F` was tested, and the “Percent Effect” value was -37.92%.
In the case of `CNC(=O)c1cccc(CNC(C)c2cc(Cl)ccc2OC)c1` (stereo unspecified), the “Percent Effect” value is reported as -13.72%.
With `Cc1cccc(CN2CC[C@@H]3[C@@H]2CCN3C(=O)c2cc(C)on2)n1.O=C(O)C(F)(F)F` the “Percent Effect” value was -16.64%.
For `CCN1CCC2(CC1)CC(NC(=O)c1c[nH]cn1)c1ccccc1O2` (stereo unspecified), the “Percent Effect” value was 11.74%.
In the case of `Cl.O=C(N1CCCC1)C1(Cc2ccc(-c3cccs3)cc2)CCNC1` (stereo unspecified), the “Percent Effect” value is reported as -20.63%.
With `O=C(NCCc1cccs1)[C@H]1CO[C@H]2CCNC[C@H]2C1.O=C(O)C(F)(F)F` the “Percent Effect” value was 0.5431%.
`COCC(=O)NC(C)Cc1ccc(Br)cc1` (stereo unspecified) was tested, and the “Percent Effect” value was 38.61%.
With `Cc1c(C2CCCN(C(=O)c3ccncc3)C2)n2c(nc1=O)CCC2.Cl` (stereo unspecified) the “Percent Effect” value was -13.79%.
`CC(C)CS(=O)(=O)N1C[C@H]2C[C@H](C(=O)N3CCCC3)[C@@H](C1)O2` was tested, and the “Percent Effect” value was 18.86%.
With `Cc1ccc(CN(CCCN2CCOCC2)Cc2cnc(C)n2C)o1.O=C(O)CC(O)(CC(=O)O)C(=O)O` the “Percent Effect” value was -5.16%.
In the case of `Cn1ccc(C(=O)N2C[C@@H]3OCCN(c4ncccn4)[C@@H]3C2)n1.O=C(O)C(F)(F)F`, the “Percent Effect” value is reported as -20%.
`CCOc1ccc(CNCC(O)c2ccccc2)cc1Cl.Cl` (stereo unspecified) was tested, and the “Percent Effect” value was 35.2%.
In the case of `Br.O=C(CN(C1=NCCCCC1)c1ccc(Cl)cc1)c1ccccc1`, the “Percent Effect” value is reported as 102%.
`CC(C)c1cc(CN2CCC(CC(=O)O)CC2)no1` was tested, and the “Percent Effect” value was 6.455%.
In the case of `CCN1CCC(CNCc2c[nH]nc2C(C)(C)C)C1.Cl` (stereo unspecified), the “Percent Effect” value is reported as 48.77%.
`CCN1CCC(N2CCC(C(=O)N(C)C)CC2)CC1.O=C(O)C(F)(F)F.O=C(O)C(F)(F)F` was tested, and the “Percent Effect” value was 2.155%.
For `O=C(O)C(F)(F)F.O=C(c1cscn1)N1CC[C@]2(C[C@@H](OCCN3CCCC3)CO2)C1`, the “Percent Effect” value was 0.0126%.
`Cc1cnc(CN(C)C2CCN(Cc3nc4ccccc4o3)C2)o1` (stereo unspecified) was tested, and the “Percent Effect” value was -16.63%.
With `CC(NCCc1nccn1Cc1ccccc1)c1cccs1` (stereo unspecified) the “Percent Effect” value was 34.94%.
`Cc1ccc(OCCN(C)C(C)c2cccc(S(N)(=O)=O)c2)cc1` (stereo unspecified) was tested, and the “Percent Effect” value was -22.37%.
`CCCC(=O)Nc1ccc2c(c1)C1(CCOCC1)CN2CCOC.O=C(O)C(F)(F)F` was tested, and the “Percent Effect” value was 15.62%.
In the case of `CNC(=O)c1cccc(CNC(C)c2cc(C)ccc2OC(F)F)c1` (stereo unspecified), the “Percent Effect” value is reported as -18.66%.
`CN(C)C(=O)[C@@]12CCO[C@@H]1CCN(Cc1ccc3c(c1)OCO3)C2.O=C(O)C(F)(F)F` was tested, and the “Percent Effect” value was 4.753%.
In the case of `CS(=O)(=O)CC(=O)NCC1OCCc2cn(CC3CC3)nc21` (stereo unspecified), the “Percent Effect” value is reported as 11.68%.
For `Cn1ncc2c1CN(Cc1ccccc1F)CC2COCC1CC1.O=C(O)C(F)(F)F.O=C(O)C(F)(F)F` (stereo unspecified), the “Percent Effect” value was 103.1%.
With `Fc1cccc(CN2CCC(c3noc(-c4cnccn4)n3)CC2)c1F` the “Percent Effect” value was -19.36%.
For `CC(NC(=O)c1cccc(CN2CCN(C)CC2)c1)c1ccccn1` (stereo unspecified), the “Percent Effect” value was -15.12%.
`O=C(NCC1CCCCC1)N1C[C@H]2C[C@H](C(=O)N3CCCC3)[C@@H](C1)O2` was tested, and the “Percent Effect” value was -29.22%.
With `COC1CCN(C(=O)CC2CCCC2)CC(=O)N(C)c2ccccc21` (stereo unspecified) the “Percent Effect” value was 27.7%.
In the case of `CCCS(=O)(=O)N1C[C@@H](OCc2ccncc2)[C@H]2OCCC[C@H]21.O=C(O)C(F)(F)F`, the “Percent Effect” value is reported as -14.14%.
For `CN(C)c1nc2c(c(N(C)Cc3n[nH]c4c3CCCC4)n1)CCNCC2`, the “Percent Effect” value was 31.61%.
With `CC(C)=CCS(=O)(=O)Cc1nc(C(C)C)no1` the “Percent Effect” value was 58.075%.
`Cc1nn(C)c2nc(N(Cc3ccccn3)CC3CCCO3)sc12` (stereo unspecified) was tested, and the “Percent Effect” value was -20.31%.
For `CN1CCN(CC2CC2)C(=O)C12CCN(C(=O)CC(F)(F)F)CC2.O=C(O)C(F)(F)F`, the “Percent Effect” value was 5.441%.
In the case of `COCCn1cc2c(n1)C(CNCc1nccs1)OCC2.O=C(O)C(F)(F)F.O=C(O)C(F)(F)F` (stereo unspecified), the “Percent Effect” value is reported as -27.8%.
For `COC1CN(C(=O)COC(C)=O)CCC(=O)N(C)c2ccccc21` (stereo unspecified), the “Percent Effect” value was 45.97%.
For `COCCNS(=O)(=O)c1ccc2c(c1)CCN(C(=O)c1cncn1C)C2`, the “Percent Effect” value was 91.56%.
For `c1cnnc(NCC2CN(CCN3CCCCC3)CCO2)c1` (stereo unspecified), the “Percent Effect” value was 4.077%.
For `CCOc1ccc2nc(CN3CCC(CN)C3)ccc2c1` (stereo unspecified), the “Percent Effect” value was 106.9%.
In the case of `CCc1ccc(CN2CCc3ncnc(-c4cccnc4)c3CC2)o1.O=C(O)C(F)(F)F.O=C(O)C(F)(F)F`, the “Percent Effect” value is reported as -16.65%.
`COCCN1CCC2(COCCN(Cc3ccc4c(c3)OCO4)C2)C1.O=C(O)C(F)(F)F.O=C(O)C(F)(F)F` (stereo unspecified) was tested, and the “Percent Effect” value was -9.9%.
For `O=C(NCc1cccnc1)N[C@H]1CC[C@@]2(CCC(=O)N2CC2CC2)CC1.O=C(O)C(F)(F)F`, the “Percent Effect” value was 35.19%.
In the case of `O=S(=O)(CCN1CCOC(Cn2cccn2)C1)c1ccccc1` (stereo unspecified), the “Percent Effect” value is reported as 6.109%.
`COc1cc(C(=O)NS(=O)(=O)c2cccc(C#N)c2)cc(Cl)c1OC` was tested, and the “Percent Effect” value was -1.963%.
`CCCn1cnnc1CNC(=O)C1COc2ccc(OC)cc2C1` (stereo unspecified) was tested, and the “Percent Effect” value was -18.38%.
`Cn1ncc2c1NC(=O)CC2c1cc(Cl)ccc1F` (stereo unspecified) was tested, and the “Percent Effect” value was -20.48%.
In the case of `CC(=O)N(Cc1noc(C2CC2)n1)C1CCN(Cc2ccncc2)C1` (stereo unspecified), the “Percent Effect” value is reported as -2.088%.
